Compound activity as filed in PubChem.
Most compounds without a hit are left out; they make up all but 2.3% or so of the library.
AmpC no deterg = qHTS Inhibitors of AmpC Beta-Lactamase (assay without detergent) | hit rate 0.52% among 330,000 | P00811 | Potency, µM (highest dose often 57.1 µM), for inactives: at the top dose activity change, negative = inhibition, hits mostly inhibitors | AID 485341, 2010 | AmpC nitrocefin hydrolysis, absorbance 480 nm, 0.0001% Triton;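 note: plate controls were no compound for no effect and no enzyme for full effect; nearly all actives have a fitted effect of over 20% in size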
Target sequence (P00811 whole entry, looked up): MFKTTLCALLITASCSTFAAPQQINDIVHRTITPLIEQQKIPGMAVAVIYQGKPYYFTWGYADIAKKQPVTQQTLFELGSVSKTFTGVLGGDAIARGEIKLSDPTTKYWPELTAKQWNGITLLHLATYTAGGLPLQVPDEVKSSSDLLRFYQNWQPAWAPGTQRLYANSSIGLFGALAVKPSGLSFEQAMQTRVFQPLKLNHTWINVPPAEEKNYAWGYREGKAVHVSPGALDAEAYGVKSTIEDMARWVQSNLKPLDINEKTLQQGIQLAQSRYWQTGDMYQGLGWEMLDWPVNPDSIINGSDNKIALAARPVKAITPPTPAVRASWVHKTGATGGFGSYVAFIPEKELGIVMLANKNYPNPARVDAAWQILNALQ
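AmpC (5.3 nM in the dispensed reagent) in 20 mM phosphate pH 7.0 with 0.01% (detergent screen) or 0.0001% Triton X-100 was preincubated with compounds for 15 min at room temperature. Nitrocefin was then added from an 800 uM solution, and hydrolysis was followed at 480 nm.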
AMA1-RON2 inh = qHTS for Inhibitors of AMA1-RON; Towards Development of Antimalarial Drug Lead: Primary Screen. AlphaScreen AMA1-biotinylated RON2 peptide binding. Potency, µM (series often up to 58.2 µM), without a hit: at the top dose activity change, negative = inhibition, most hits filed as inhibitors. hit rate 0.2% among 360,000. AID 720542, 2013;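 note: 0% = vehicle wells and -100% = peptide control; nearly all actives have a fitted effect of over 45% in size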
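AMA1 (3D7) with his tag at 25 nM final met compounds first, then biotinylated RON2 peptide at 25 nM; detection used donor plus acceptor beads, 10 µg/mL apiece, read by AlphaScreen after 30 min at room temperature.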
AmpC inh detg = qHTS Inhibitors of AmpC Beta-Lactamase (assay with detergent) | hit rate 0.041% among 370,000 | AID 485294, 2010 | AmpC hydrolysis of nitrocefin, absorbance 480 nm, 0.01% Triton | Potency, µM (top dose mostly 114 µM), without a hit: at the highest dose activity change, negative = inhibition, hits mostly inhibitors;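 note: 0% = no-compound wells and -100% = no-enzyme wells; nearly all actives have a fitted effect of over 25% in size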
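20 mM phosphate pH 7.0 + 0.01% (detergent screen) or 0.0001% Triton X-100; 5.3 nM AmpC reagent; cpd preinc 15 min RT; nitrocefin (800 uM stock) to start; A480 q20 s × 4 min; Activity was normalised to no-enzyme and no-compound control wells.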
Lassa entry inh = qHTS for Inhibitors of binding or entry into cells for Lassa Virus; Lassa virus pseudotype entry inhibition, cell reporter; Potency, µM (titrated, usually from 37.9 µM), for the others: at the highest dose activity change, negative = inhibition, usual class: inhibitors; hit rate 1.2% among 300,000; AID 540256, 2011; calls by dose curve; tested in HEK293 cells; note: nearly all actives have a fitted effect of over 50% in size
Marburg entry inh = qHTS for inhibitors of binding or entry into cells for Marburg Virus | Marburg virus pseudotyped entry inhibition, cell reporter | Potency, µM (top dose mostly 37.8 µM), for inactives: at the highest dose activity change, negative = inhibition, hits mostly inhibitors | hit rate 1.8% among 300,000 | AID 540276, 2011; calls by dose curve; tested in HEK293 cells
* = called active by the depositor; ? = inconclusive; nt = not tested or not shown; [ ] = another dose, or the depositor's remark. Unless noted, calls come from the whole dose curve; as a rule, active = well fitted curve in the direction sought with a large enough effect; inconclusive = small, poorly fitted or top-dose-only effect, or another doubt; inactive = no such curve, though single readings can be large; an effect the other way counts as inactive or inconclusive. Unless noted, % is set by controls: 0 for no effect and ±100 for the full control effect; potency is the fitted concentration of half-maximal effect.

SMILES | AmpC no deterg | AMA1-RON2 inh | AmpC inh detg | Lassa entry inh | Marburg entry inh
CC(=O)Nc1ccc(C#Cc2ccc(NC(C)=O)cc2)cc1 | -1.5% | -0.4% | 3.7% | 7.3µM* | 4.61µM*
Cc1nc2c(-c3ccccc3)c(C)[nH]n2c(=O)c1Cc1ccccc1 | -23.0% | 78.4% | -1.0% | -25.7% | ?
COc1ccc(OC)c(S(=O)(=O)Nc2cc3c(C(C)=O)c(C)oc3c3ccccc23)c1 | nt | nt | 6.2% | 7.5%[46.1 µM] | ?
O=C(/C=C/c1cccnc1)c1ccc(O)cc1 | -3.8% | -17.3% | 1.0% | 18.1%[46.1 µM] | ?
COc1cccc(Cn2c(=O)n(-c3cccc(Cl)c3C)c(=O)c3c4c(sc32)CN(C(C)=O)CC4)c1 | nt | nt | 6.2% | 8.5%[46.1 µM] | nt
O=C1C(F)=CC(COC(c2ccccc2)(c2ccccc2)c2ccccc2)OC1n1cc(F)c(=O)[nH]c1=O (configuration not stated) | nt | 24.6% | nt | 5.62µM* | ?
CCOC(=O)Cn1c(S(=O)(=O)Cc2ccccc2Cl)nc(-c2ccccc2)c1-c1ccccc1 | 3.3% | -7.7% | 5.2% | 11.6µM* | 5.17µM*
O=C(Nc1c(C(=O)N2CCN(c3ccccc3F)CC2)oc2ccccc12)c1cccc(F)c1 | nt | nt | 25.3% | 1.2%[46.1 µM] | nt
CCCCCn1c(NC(=O)c2ccco2)c(C(=O)OCC)c2nc3ccccc3nc21 | 153.6% | -9.0% | -11.0% | ? | 4.47µM*
COc1cccc(NC2=C(Cl)C(=O)OC2OC(=O)c2ccco2)c1 (configuration not stated) | -37.9% | -5.6% | -1.0% | -4.6% | ?
COC(=O)C1=C[C@@]2(c3ccc(F)cc3[C@@H](OC)[C@@H]2C)[C@@H]2C=C[C@H]1C2 | nt | nt | nt | nt | 2.1%[14.2 µM]
O=C(Nc1ccccc1O)c1ccc(NC(=O)C2CC2)cc1 | -31.0% | 12.4% | -5.9% | -20.1%[46.1 µM] | ?
CC1CCN(CCCNC(=O)c2ccc3c(Cl)c4c(nc3c2)CCCC4)CC1 | 45.6% | 1.6% | 0.3% | ? | 10µM*
COc1cccc(-c2nnc3sc(CN4CCCCC4)cn23)c1 | nt | nt | 2.7% | -8.0%[46.1 µM] | nt
CN(C)c1ccc(N/C=C/C(=O)c2ccccc2)cc1 | -19.4% | ? | -4.3% | 6.51µM* | ?
O=C(Nc1cccc(C(F)(F)F)c1)c1cccnc1N1CCN(CCO)CC1 | 17.0% | 5.8% | -7.7% | -4.4% | 1.3%
COc1ccc(-c2c(C)[nH]n3c(=O)c(Cc4ccccc4)c(C)nc23)cc1OC | 46.4% | 43.9% | -1.2% | ? | 7.94µM*
Cc1ccc(/C=C2\Oc3cc(OC(=O)N4CCOCC4)ccc3C2=O)cc1 | -21.9% | 0.5% | -12.3% | 6.2% | 3.4%
COc1ccc(OC)c(-c2cc(C(=O)Nc3c(C)nn(Cc4ccc(C)cc4)c3C)no2)c1 | nt | nt | 4.8% | 4.3%[46.1 µM] | -19.4%[46.1 µM]
CC1(C)CC(=O)C2=C(C1)O[C@@]1(CCCCN3C(=O)c4ccccc4C3=O)Cc3c(ccc4ccccc34)[C@H]2O1 | nt | nt | nt | nt | -26.8%[14.2 µM]
O=C(Nc1cccc(C(F)(F)F)c1)c1cccnc1N1CCN(c2ccccc2)CC1 | 77.6% | 29.9µM* | 3.9% | ? | ?
COC(=O)C1=C(C)N(Cc2ccccc2)C(=NCC(C)C)NC1c1cccc(F)c1 (configuration not stated) | nt | nt | nt | ? | 19.6%[14.2 µM]
Oc1ccccc1N=Nc1nc(-c2ccccc2)c(-c2ccccc2)[nH]1 | -31.8% | ? | -1.8% | 1.41µM* | 1µM*
O=C(O)C1=NN(c2cc(Cl)c(S(=O)(=O)O)cc2Cl)C(=O)C1 | nt | 2.82µM* | nt | 6.7%[46.1 µM] | 6.9%[46.1 µM]
Cc1ccc(N=Cc2cc3c(cc2O)OC(N)=C(C#N)C3c2ccccc2)cc1 (configuration not stated) | 20µM* | 37.6% | -17.1% | ? | ?
SMILES | AmpC no deterg | AMA1-RON2 inh | AmpC inh detg | Lassa entry inh | Marburg entry inh
CC(C)(C)c1ccc(/C=C2\Oc3cc(OC(=O)N4CCOCC4)ccc3C2=O)cc1 | -24.6% | -12.2% | ? | 8.91µM* | ?
CN(C)CC1CC/C(=C\c2ccc(O)cc2)C1=O (configuration not stated) | nt | 16.3% | nt | 11.2µM* | ?
O=C(Nc1cccc(Cl)c1)Nc1cc(S(=O)(=O)N2CCCCC2)ccc1Cl | -39.3% | -9.7% | 0.0% | ? | 3.98µM*
O=C(Nc1ccccc1)ON=C1CCCC1 | -15.2% | 14.9% | ? | -2.9% | -21.8%
COc1ccc(/C=C2/CCC(CN3CCOCC3)C2=O)cc1 (configuration not stated) | nt | -4.4% | nt | 12.6µM* | ?
COC(=O)CN1C(=O)c2cccc3cccc1c23 | -9.1% | 8.5% | -7.2% | 21.2%[46.1 µM] | ?
Cc1ccc(NC(=O)ON=C2CCCC2)cc1 | -14.6% | 9.3% | -7.9% | 1.41µM* | 10µM*
COc1cc(S(=O)(=O)N2CCOCC2)ccc1NC(=O)COC(=O)CC12CC3CC(CC(C3)C1)C2 | 87.4% | 24.9% | 0.3% | 16.4µM* | -65.2%
Cc1ccc(C(C)C)c(OCC(=O)Nc2ccccc2N2CCN(C)CC2)c1 | 153.1% | -12.1% | -12.3% | 10µM* | ?
Cc1c(C(=O)NCc2ccccc2Br)oc2c1-c1[nH]ncc1CC2 | nt | nt | 11.1% | 3.8%[46.1 µM] | ?
COc1ccc(C(O)C2=CCCC2=O)cc1 (configuration not stated) | nt | nt | nt | nt | 6.3%[14.2 µM]
CN1c2ccccc2C(C)(C)C12C=Cc1cc(O)ccc1O2 (configuration not stated) | -44.4% | ? | -10.3% | 14.6µM* | ?
CCc1c(C)sc(NC(=O)CN2CCN(C(=O)c3ccco3)CC2)c1C(=O)OC | 188.9% | -1.6% | 2.7% | 3.55µM* | ?
CCOc1ccc(CC(=O)Nc2c(C(=O)Nc3ccc(OC)cc3OC)oc3ccccc23)cc1 | nt | nt | 7.6% | 13.3%[46.1 µM] | 12.7%[46.1 µM]
COc1ccc2[nH]c3nc(SC(C)C)nnc3c2c1 | -27.7% | -15.9% | 10.2% | 2.24µM* | ?
CCCC(=O)Nc1nc(-c2ccccc2)ns1 | -12.9% | -1.3% | 0.4% | 20.6µM* | ?
C=CCNC(=O)N1C2=NC(C(=O)OC)=C(C(=O)OC)[C@@H]3N(C)c4ccccc4[C@]23C[C@H]1CO | nt | nt | nt | ? | -30.6%[14.2 µM]
Cn1cccc1C(=O)NC(=O)CSc1nc2ccccc2s1 | 15.8µM* | 0.0% | -1.6% | -0.9% | ?
Cc1ccc(NS(=O)(=O)c2cc(Br)cnc2N)c(Cl)c1 | -31.6% | 6.7% | 1.1% | nt | nt
CCNc1c(NC(=O)c2ccccc2OCC)c(=O)oc2ccccc12 | nt | nt | -4.8% | -11.1%[46.1 µM] | 4.7%[46.1 µM]
COc1ccc(C(=O)/C(C#N)=N/Nc2cccc([N+](=O)[O-])c2)cc1 | -28.5% | -15.4% | -1.3% | 10.3µM* | 14.6µM*
O=C(COC(=O)Cc1ccccc1)Nc1cc(S(=O)(=O)N2CCCCC2)ccc1Cl | -22.6% | -0.5% | 0.0% | 16.3% | -1.1%
COc1ccc(C(=O)NCCc2nc3ccccc3[nH]2)cc1 | nt | nt | 0.4% | 10.5%[46.1 µM] | nt
CSc1ccc(CN2CCC(C(=O)NCc3ccc(C)cc3)CC2)cc1 | 9.7% | ? | 3.9% | ? | 16.4µM*
COCCc1nn2c(=O)cc(COC(=O)C(c3ccccc3)c3ccccc3)nc2s1 | nt | nt | 7.4% | 2.6%[46.1 µM] | nt
NNC(=O)c1cccc(COc2ccc3c(c2)CCC3)c1 | -5.8% | 53.1% | 2.6% | 2.06µM* | ?
CCN1CCN(c2cc(N3CCCC3)c([N+](=O)[O-])cc2F)CC1 | 10.5% | -23.1% | ? | 10.9% | 0.8%
Brc1ccc2[nH]c3nc(SCCN4CCOCC4)nnc3c2c1 | -20.5% | -12.0% | -0.3% | 0.501µM* | ?
